Here are results for 92 compounds from PubChem BioAssay AID651814 (National Center for Advancing Translational Sciences (NCATS), 2012).

Out of some 2,100 compounds screened, about 590 (28%) were called active. About 42% were inconclusive and are not listed. The list shows a part of the results. A number with no mark means an inactive call. The call rests on the fitted dose curve; in most records, active means well fitted inhibition curve with a large enough effect; inconclusive means small, poorly fitted or top-dose-only effect; inactive means flat fitted curve, though single readings scatter.
Potency means the concentration at half of the fitted maximal effect.

The target of this experiment is DNA dC->dU-editing enzyme APOBEC-3F (Homo sapiens) (UniProt Q8IUX4). The experiment can be described thus: qHTS for inhibitors of Vif-A3F interactions: Cherry picks. Further: nearly all actives have a fitted effect of over 70% in size.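 On max response: % of control where 0% means no effect; active compounds raise eYFP fluorescence by blocking Vif-driven A3F loss.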 The note with it: HeLa A3F-eYFP + Vif (tagged APOBEC3F with the HIV-1 protein that degrades it), eYFP fluorescence, 24 h. The text has this: The recent discovery and characterization of host restriction factors, which provide a potent defense to invading retroviruses, has provided new targets for antiviral drug development. APOBEC3G (A3G) and APOBEC3F (A3F) are potent cytidine deaminases that block HIV-1 replication; HIV-1 expresses the Vif protein, which counteracts A3G and A3F by binding to them and inducing their proteasomal degradation. The Vif-A3G and Vif-A3F interactions provide two potential targets for development of small molecules which can interfere with the ability of Vif to degrade A3G or A3F. […] To identify inhibitors that can interfere with Vif mediated degradation of A3G and A3F, we have developed Hela cell lines that stably express A3G or A3F tagged with eYFP at the C-terminal end (A3G-eYFP or A3F-eYFP, respectively) and Vif. In the absence of an inhibitor, Vif induces degradation of A3G-eYFP and A3F-eYFP, and the cells are not fluorescent. In the presence of an inhibitor, it is expected that Vif will be unable to degrade A3G-eYFP and/or A3F-eYFP, resulting in an increase in yellow fluorescence. In this assay, Vif A3F was screened against the cherry picks ordered from the MLSMR. NIH Chemical Genomics Center [NCGC] NIH Molecular Libraries Probe Centers Network [MLPCN] MLPCN Grant: MH093245 Assay Submitter (PI): Vinay Pathak, National Cancer Institute
Chain of DNA dC->dU-editing enzyme APOBEC-3F (Homo sapiens) (Q8IUX4 whole entry, looked up): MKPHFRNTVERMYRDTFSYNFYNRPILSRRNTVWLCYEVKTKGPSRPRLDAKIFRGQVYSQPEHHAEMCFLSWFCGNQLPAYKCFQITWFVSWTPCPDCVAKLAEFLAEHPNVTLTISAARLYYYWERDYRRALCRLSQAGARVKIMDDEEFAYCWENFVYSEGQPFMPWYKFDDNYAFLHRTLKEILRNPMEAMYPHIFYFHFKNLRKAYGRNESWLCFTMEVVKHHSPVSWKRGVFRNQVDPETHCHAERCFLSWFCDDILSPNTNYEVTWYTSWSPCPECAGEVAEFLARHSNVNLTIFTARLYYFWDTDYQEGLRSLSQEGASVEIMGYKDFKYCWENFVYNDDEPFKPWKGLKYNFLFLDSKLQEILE
A3F-Vif cells were harvested from T225 flask and resuspended in phenol free OPTI-MEM medium with 5% FBS. Then 5 uL of 140,000 cells/mL resuspended cells was dispensed into each well of low base Aurora COC 1,536-well plates (black walled, clear bottom) using a Multidrop Combi dispenser. After overnight culture at 37 deg C with 5% CO2, a total of 23 nL of compounds at 5 selected concentrations from the NPC or positive control (2 mM stock of MG132) in DMSO was transferred to each well of the assay plate using a pintool (Kalypsys, San Diego, CA), and the plates were further incubated at 37 deg C with 5% CO2 for 24 hours. After that, the plates were measured on Acumen Explorer (TTP Lab Tech). The fluorescence was detected by 488 nm/Ex and […].
A general note: Quantitative high-throughput screening tests each substance at several concentrations.
Regarding `CCOC(=O)COn1c(=O)c(-c2ccc(Br)cc2)[n+]([O-])c2ccccc21`, the max response was 3.1%.
Take `CCOC(=O)c1ccc(NC(=O)CSc2nc(-c3ccc(OC)cc3)cc(C(F)(F)F)c2C#N)cc1`: the Potency was 18.4 µM (active).
For `CCOc1cc(/C=C(/C#N)C(=O)Nc2ccc(O)cc2)cc(Br)c1O`, the Potency is 15.8 µM (active).
Regarding `S=C(NC1CCCCC1)N(CCc1ccccc1)CCc1ccccc1`, the max response is -2.16%.
Consider `Cc1cc(C)c(/C=C2\C(=O)Nc3ccccc32)[nH]1`, for which the Potency was 16.4 µM (active).
For the compound `CCOC(=O)c1sc2cc([N+](=O)[O-])cc(SCC(C)C)c2c1N`, the Potency was 2.06 µM (active).
As for `O=C1c2cccc3c(N4CCCCC4)ccc(c23)C(=O)N1c1ccc(O)cc1`, the max response was -17.3%.
For the compound `CCC(=O)Nc1ccccc1-c1nc2ccccc2n(C(C)C(=O)Nc2ccc(OC)cc2)c1=O` (configuration not stated), the Potency was 11.6 µM (active).
On the same count and under the same terms, the result for `CCOC(=O)Cn1c(=O)c(-c2cc(Br)ccc2N)nc2ccccc21` reads 8.2 µM (active); that for `O=c1[nH]c2ccccc2nc1/C=C/c1ccc(F)cc1`, 14 µM (active).
In the case of `N=C1S/C(=C\c2ccc(-c3cccc(Cl)c3)o2)C(=O)N1c1nccs1`, the Potency is 18.4 µM (active).
For `CCOC(=O)c1ccc(NC(=O)CSc2nc(-c3cccs3)cc(C(F)(F)F)c2C#N)cc1`, the Potency was 16.4 µM (active).
Consider `CCC(=O)Nc1nc2ccc(NC(=O)c3cc(OC)c(OC)c(OC)c3)cc2s1`, for which the max response was -4.22%.
On the same count and under the same terms, as for `COCc1cc(C)nc(SCC(=O)Nc2ccc3[nH]c(=O)[nH]c3c2)c1C#N`, the figure is 0.302%.
With `CC(=O)c1cccc(NC(=S)N2c3ccccc3CC2C)c1` (configuration not stated), the max response was 9.61%.
`CCCCCCc1cc2cc(-c3nnc(-c4ccccc4)o3)c(=O)oc2cc1O`: the Potency is 3.96 µM (active).
`CCN(CC)c1ccc(/C=C/c2ccnc3ccccc23)cc1`: the Potency was 6.51 µM (active).
`CC1C/C(=C/c2cccs2)C(=O)/C(=C/c2cccs2)C1` (configuration not stated): the max response is -0.33%.
Same read-out and setting: the result for `COc1ccc(NC(=O)/C(C#N)=C\C=C\c2ccco2)cc1` reads -29.2%; that for `CCC(C)Sc1cccc(-c2nc3cc(C)ccn3c2NC2CCCCC2)c1` (configuration not stated), -1.04%.
As for `CC(C)(C)c1ccc(Cn2c(=O)cnc3ccccc32)cc1`, the max response is -25.6%.
As to `Cc1ccc(-n2nc3c(SCCN4CCOCC4)nnc(C)c3c2C)cc1`, the max response was -16.8%.
The same measure, in the same setting: the result for `COc1ccc(C(=O)C(C)[n+]2ccc(C)c3ccccc32)cc1[N+](=O)[O-]` (configuration not stated) reads 1.15%; that for `COc1ccccc1/C=N/NC(=S)Nc1cccnc1`, -4.95%; that for `O=C(O)CSc1c2ccccc2cc2ccccc12`, -4.37%.
For `Cc1ccc(N=C2NC(=O)/C(=C/c3cn(C)c4ccccc34)S2)cc1C`, the Potency is 17.7 µM (active).
Regarding `CC1=CC(C)(C)NC(=S)N1c1ccc2ccccc2c1`, the max response is 1.72%.
The same measure, in the same setting: as for `C=CCN1C(=O)c2ccc(C(=O)N(CC(C)C)c3c(N)n(CCCC)c(=O)[nH]c3=O)cc2C1=O`, the figure is 4.71%; as for `N#CC1=C(N)Oc2ccc3ccc(O)cc3c2C1c1ccsc1` (configuration not stated), -15.9%.
On the same count and under the same terms, the result for `Cc1cc(C)c(S(=O)(=O)N2CCCCC2CCNC(=O)C(=O)NCc2ccco2)c(C)c1` (configuration not stated) reads -24.9%.
On to `CCOC(=O)CSc1nc2c(c(=O)[nH]1)C(C)(CC)Cc1ccccc1-2` (configuration not stated), for which the Potency was 8.2 µM (active).
As to `CCc1ccc2nc(SCC(=O)N3CC(=O)Nc4ccccc43)c(C#N)cc2c1`, the Potency was 15.8 µM (active).
Regarding `CCCN1C(=O)/C(=C\C=C2\N(CC)c3ccccc3C2(C)C)SC1=S`, the Potency is 2.06 µM (active).
For `CCN(CC)C(=O)c1sc2nc(-c3cccs3)cc(-c3ccc(Cl)cc3)c2c1N`, the Potency was 15.8 µM (active).
In the case of `CCCOc1cc(N(CC)CC)ccc1/C=C(/C#N)c1nc2ccc(C)cc2[nH]1`, the max response is 0.514%.
On to `CCOc1ccc(N/C=C/C(=O)c2cc(OC)c(OC)c(OC)c2)cc1`, for which the max response is -29.8%.
`N#CCSc1ccccc1NC(=O)COC(=O)CCNC(=O)c1ccc([N+](=O)[O-])cc1`: the max response was -12%.
With `CCC(C)n1c(NC(=O)c2ccccc2)c(C#N)c2nc3ccccc3nc21` (configuration not stated), the Potency was 16.4 µM (active).
The same measure, in the same setting: the result for `C1=Cc2ccccc2/C1=C\c1cc2c3c(c1)CCCN3CCC2` reads 18.4 µM (active).
Regarding `Oc1ccc(C2=NNC(=NCc3ccc4c(c3)OCO4)SC2)c(O)c1`, the max response was -25%.
With `N#CC1=C(N)Oc2cc(N)ccc2C1c1ccc(F)cc1F` (configuration not stated), the Potency is 18.4 µM (active).
For `Cc1cccc2cc3c(N)c(C(=O)N4CCOCC4)sc3nc12`, the Potency was 7.31 µM (active).
`NC(=O)c1c(NC(=O)c2ccccc2)sc2c1CCN(Cc1ccccc1)C2`: the Potency is 14 µM (active).
The same measure, in the same setting: as for `Cc1ccc(SC2=C(Sc3ccc(C)cc3)C(=O)c3ccccc3C2=O)cc1`, the figure is 20.6 µM (active); as for `COc1ccc(Cn2c(C)nc3c(c2=O)c2nc4ccccc4nc2n3Cc2ccco2)cc1`, 14.6 µM (active).
With `COc1cccc(/C(O)=C/c2nc3ccc(C(=O)NCCc4ccc(Cl)cc4)cc3[nH]c2=O)c1`, the Potency was 8.2 µM (active).
Same read-out and setting: as for `COc1ccc2c(C)cc(SCC#N)nc2c1`, the figure is 20.6 µM (active).
As to `CN(C)S(=O)(=O)c1ccc2c(c1)/C(=C/c1cc3c([nH]1)CCCC3)C(=O)N2`, the Potency is 2.23 µM (active).
Still for that read-out and setting: as for `COc1ccc2c(c1)c(/C=C/c1cc[n+](C)cc1)cn2C`, the figure is 2.23 µM (active).
For the compound `COc1ccc2oc(=N)c(C(=O)Nc3ccc(F)cc3)cc2c1`, the max response is -21%.
On to `OCCCn1c(C2CCCN2c2nc(-c3ccc(Cl)cc3)cs2)nc2cc(Cl)c(Cl)cc21` (configuration not stated), for which the max response is -3.45%.
For the compound `O=C(Nc1ccc(Cl)cc1)Nc1ccon1`, the max response is -9.41%.
As for `O=C(O)c1ccc(N/N=C/C(Br)=C/c2ccccc2)cc1`, the max response is -18.2%.
Same read-out and setting: the result for `Cc1ccc(NC(=O)Cc2ccc(-n3cccc3)cc2)c(C)c1` reads -1.25%.
The same measure, in the same setting: as for `CCCC(=O)NC(c1ccc(OC)cc1)c1c(O)ccc2ccccc12` (configuration not stated), the figure is -21%.
Turning to `COc1cc(C=C2C(=O)c3ccccc3C2=O)cc(OC)c1OC`, the max response is -7.21%.
On the same count and under the same terms, as for `COC(=O)C1C2CC3c4[nH]c5cc(OC)ccc5c4CCN3CC2CC(OC2CCCCO2)C1OC` (configuration not stated), the figure is -12.1%.
In the case of `CC(C)(C)c1ccc(OCC(=O)Nc2ccc3c4c(cccc24)C(=O)NC3=O)cc1`, the max response is 5.82%.
On the same count and under the same terms, as for `NC(=O)c1ccc(NC(=O)C#Cc2ccccc2)cc1`, the figure is -20.2%; as for `COc1ccc(OCCCC(=O)N2CCN(S(=O)(=O)c3cccc(F)c3)CC2)cc1`, -3.23%.
Consider `CCN(CC)c1ccc(/C=C/c2cc(-c3ccccc3)c3ccccc3n2)cc1`, for which the Potency is 5.59 µM (active).
Regarding `CSc1nc(Sc2ccccc2Cl)c2ccccc2n1`, the max response is -25.9%.
On the same count and under the same terms, as for `Cc1cc(-c2nc(C)c(C(=O)NN)s2)no1`, the figure is -13.4%; as for `COc1ccccc1NC(=O)Cc1ccc(-c2ccccc2)cc1`, 3.04%.
Consider `C/C(=N\NC(N)=S)C12CC3CC(CC(C3)C1)C2`, for which the max response is 3.49%.
Still for that read-out and setting: as for `COc1ccc(S(=O)(=O)N2CCN(C(=O)c3ccc([N+](=O)[O-])o3)CC2)cc1`, the figure is -3.97%.
`CCOc1ccc(N(C)c2ccc(/C=C3/SC(=S)NC3=O)cc2)cc1`: the Potency is 15.8 µM (active).
Regarding `COC(=O)c1c(-c2ccccc2Cl)noc1/C=C/N(C)C`, the max response was 2.98%.
Consider `O=C(CC1CC2CCC1C2)Nc1nc(-c2ccccn2)cs1` (configuration not stated), for which the max response is 0.305%.
For the compound `O=[N+]([O-])c1ccc(N/N=C\c2cccn2-c2ccccc2)nc1`, the Potency is 14 µM (active).
The same measure, in the same setting: the result for `C=CCN1C(=O)/C(=C\C=C2\N(C)c3ccccc3C2(C)C)SC1=S` reads 0.461 µM (active).
`CCC[N+](C)(C)c1ccc(/C=C/c2ccncc2)cc1`: the Potency is 2.31 µM (active).
The same measure, in the same setting: the result for `Oc1ccc(-c2nc(-c3ccc(O)c(O)c3)cs2)cc1` reads 4.44 µM (active).
Take `O=C(N/N=C/c1ccc([N+](=O)[O-])o1)c1sc2ccccc2c1Cl`: the Potency is 8.2 µM (active).
Turning to `O=C1CC(c2ccccc2)Cc2[nH]c(=O)c(-c3nc(-c4cccc(Cl)c4)cs3)cc21` (configuration not stated), the Potency was 4.11 µM (active).
In the case of `Fc1ccc(-c2cnn3c(-c4cccs4)ccnc23)cc1`, the Potency is 4.98 µM (active).
As for `C/C(=N/Nc1ccc([N+](=O)[O-])cc1)c1c[nH]c2ccccc12`, the Potency is 9.2 µM (active).
Take `CC[n+]1c(/C=C/Nc2ccccc2)oc2ccc(OC)cc21`: the Potency was 20.6 µM (active).
In the case of `O=C(Cn1c(=O)n(Cc2ccco2)c(=O)c2sc3ccccc3c21)Nc1ccccc1C(F)(F)F`, the Potency was 14.6 µM (active).
Same read-out and setting: as for `CCc1ccc(NC(=O)/C(C#N)=C/c2cc3ccc(C)cc3nc2N2CCOCC2)cc1`, the figure is 14.6 µM (active).
With `O=[N+]([O-])c1ccc(N2CCN(Cc3ccccc3)CC2)c2c1no[n+]2[O-]`, the Potency is 14 µM (active).
In the case of `Cc1ccc(N=C2NC(=O)CC(C(=O)Nc3ccc4c(c3)OCO4)S2)cc1` (configuration not stated), the max response was -22.7%.
Still for that read-out and setting: as for `COc1ccc(/C=C(/C(=O)c2cccs2)N2C=CC=CC2=C(C#N)C#N)cc1`, the figure is -25.3%.
Still for that read-out and setting: as for `O=C1c2ccccc2-c2nc3ccccc3cc21`, the figure is -23.6%.
`CCN(CC)c1ccc(/C=C/c2cccc[n+]2C)c(OC)c1`: the Potency is 3.14 µM (active).
Same read-out and setting: as for `CCOc1ccc(CCNC(=O)c2ccc(Cn3c(=O)c4cccn4c4cccnc43)cc2)cc1`, the figure is 16.4 µM (active); as for `CN(C)c1ccc(/C=C2\SC(N3CCCCC3)=NC2=O)cc1`, 16.4 µM (active).
`C=CCSc1nc2sc3c(c2c(=O)n1CC)CCC3`: the max response was -3.63%.
Take `Cc1ccc(NC(=O)c2ccc(NCCCN3CCC(C)CC3)c([N+](=O)[O-])c2)cc1F`: the max response is -24%.
On the same count and under the same terms, as for `Cn1c(=O)c2c(nc(NC3CCCC3)n2C)n(C)c1=O`, the figure is -0.225%; as for `COc1ccc(C(C)(O)c2nc(-c3ccccc3OC)cs2)cc1` (configuration not stated), -27.4%.
For `CN1C2=CC=CC=CC2=[N+](C)C12C([N+](=O)[O-])=CC(=[N+]([O-])[O-])C=C2[N+](=O)[O-]` (configuration not stated), the max response was -0.344%.
